The results in this text go back to PubChem BioAssay (NCATS).

Test [1] in a line: Cytotoxicity counterscreen for NFkB agonists and antagonists (AID 624476).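 Also: cells exposed to compound for 48 hours.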 Also: potency is read from the fitted curve at half-maximal effect.
Test [2] is described as follows: qHTS Assay for Identification of Small Molecule Agonists for NFkB Signaling Pathway. (AID 624478). Also: 0% is about no effect. The essentials:
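NFkB-bla ME-180 cells carry a beta-lactamase reporter. They received compound plus TNF alpha at 10 pM final (its EC50) for 5 h at 37 C. Reporter activity was read as 460/530 nm emission ratio after 2 h LiveBLAzer substrate loading.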

Test [3] can be described thus: qHTS Assay for Identification of Small Molecule Antagonists for NFkB Signaling Pathway. (AID 624479; calls by dose curve;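 also: pathway stimulated with TNF alpha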; also: potency is read from the fitted curve at half-maximal effect). A general note: In qHTS, concentration-response curves come from the screen itself.
The nature of test [4]: Cell Proliferation Assay against the TMD8 Cell Line (AID 651645).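 Also: cells exposed to compound for 48 h before reading.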 To be noted: TMD8 DLBCL cell line proliferation/viability; at 46.1 µM (top of the series). In short, it runs like this: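 Luminescent ATP read-out (CellTiter-Glo, 15 min RT) after 48 h compound exposure of log-growing TMD8 cells at 37C; percent activity scaled between DMSO as 100% and 9.2 uM bortezomib final as 0%.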

A short description of test [5]: Cell Proliferation Assay against the HBL1 Cell Line (AID 651646).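 Also: cells exposed to compound for 48 h before reading.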 The conditions noted are these: HBL1 DLBCL cells; at 46.1 µM (top of the series). In short, it runs like this: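 500 log-phase HBL1 cells per well in phenol red-free RPMI with 5% FBS were treated with compounds for 48 h at 37 °C, 5% CO2. Viability was read by CellTiter-Glo luminescence, normalized to DMSO (100%) and 9.2 uM bortezomib final (0%).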

Test [6] is described as follows: Cell Proliferation Assay against the TMD8 Cell Line (Caspase readout at 16 hrs) (AID 651712). The essentials:
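TMD8 cells (500/well) in phenol-red-free RPMI with glutamine, 5% FBS, were exposed to compounds for 16 h at 37 °C. Caspase 3/7 activation was read by Caspase-Glo luminescence; percent activity normalised to DMSO (0%) and 9.2 uM bortezomib final (100%).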

Test [7] addresses Luciferin 4-monooxygenase (Photinus pyralis) (UniProt P08659). As to the kind of experiment: Biochemical firefly luciferase enzyme assay for NPC (AID 624030).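 Also: purified P. pyralis luciferase at 10 nM with luciferin and ATP substrate; 0% = DMSO and -100% = full luciferase inhibition by PTC124 control; nearly all actives have a fitted effect of over 70% in size.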 The essentials:
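Counter-screen for direct inhibition of the luciferase enzyme by approved-drug library compounds, run at 10 nM enzyme in 50 mM Tris acetate (final). Luminescence was read within 5 min of enzyme-buffer addition and normalized to PTC124 versus DMSO (0%).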

Test [8] can be described thus: S16 Schwann cell viability assay (CellTiter-Glo assay) (AID 624031).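 Also: native untransfected S16 rat Schwann cells; plate controls were DMSO-treated cells for no effect and cell-free wells for full effect; nearly all actives have a fitted effect of over 70% in size.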 The essentials: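 Counter-screen for cytotoxicity: parental S16 rat Schwann cells lacking the PMP22 reporters, treated 24 h with compound, viability from cellular ATP by CellTiter-Glo luminescence, normalized to DMSO (0%) and no-cell wells.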
Background: Cellular ATP, detected with luciferase, serves as a proxy for viable cell number.

The nature of test [9]: S16 Schwann cell PMP22 intronic element firefly luciferase assay (AID 624032). Also: nearly all actives have a fitted effect of over 30% in size. Also: potency is read from the fitted curve at half-maximal effect. The essentials:
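Rat S16 Schwann cells stably carrying a PMP22 intronic element-driven Fluc reporter were seeded overnight, then exposed to compounds for 24 h at 37 °C. Luminescence was normalized to PTC124 (positive control) and DMSO (0% activity).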

The nature of test [10]: S16 Schwann cell PMP22 intronic element beta-lactamase assay (AID 624044; calls by dose curve; also: nearly all actives have a fitted effect of over 15% in size; also: potency is read from the fitted curve at half-maximal effect). The essentials: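 Rat S16 Schwann cells with beta-Lac driven by a PMP22 intronic element, compound-treated 24 h at 37 °C. LiveBLAzer FRET B/G read: 460 nm normalized to potassium clavulanate vs DMSO; 535 nm FRET as viability; concentration-effect curves classified.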
Test [11] has as its target Glutaminase kidney isoform, mitochondrial (Homo sapiens) (UniProt O94925). As to the kind of experiment: qHTS for Inhibitors of Glutaminase (GLS): LOPAC Validation (AID 624146).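 Also: glutamate product detected by oxidase and peroxidase coupled Amplex red fluorescence gain; % is scaled to controls: 0 for no effect and ±100 for the full control effect; nearly all actives have a fitted effect of over 60% in size.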 The essentials:
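hKGA in 45 mM KH2PO4 pH 8.2, 0.02% Tween-20 with pin-transferred compounds; 1 mM L-glutamine (stock) plus glutamate oxidase/HRP/Amplex Red coupling added. Fluorescence read initially and after 30 min at RT.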

Test [12] in a line: qHTS of Trypanosoma Brucei Inhibitors: LOPAC Validation (AID 624147). Also: 0% is about no effect. In short, it runs like this:
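Activity of T. brucei pyruvate kinase was followed by Kinase-Glo Plus luminescence after the enzyme reacted 45 min at room temperature with 130 uM ADP (final) and substrate. Test compounds were added before ADP at multiple concentrations.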

The target of test [13] is Glucagon-like peptide 1 receptor (Homo sapiens) (UniProt P43220). As to the kind of experiment: qHTS of GLP-1 Receptor Agonists: LOPAC Validation (AID 624148).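 Also: 0% is about no effect; higher luminescence signal means agonism.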 The essentials:
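HEK293 cells stably co-expressing a cAMP-responsive luciferase reporter and a hypersensitive GLP-1R were plated 12 h at 37 °C and exposed to compounds for 4-6 hr at 37 °C, 5% CO2. Luminescence was read 12 min after adding detection reagent.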

The nature of test [14]: qHTS of Nrf2 Activators: LOPAC Validation (AID 624149). Also: 0% is about no effect. The essentials: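 AREc32_Fluc cells, 1000/well in OPTI-MEM with 5% FBS, grown overnight, then exposed to compounds for 24 hr at 37 deg C, 5% CO2. ARE-driven firefly luciferase read by Steady-Glo luminescence after 30 min at RT.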
A short description of test [15]: HTS Assay for Allosteric Antagonists of the Human D2 Dopamine Receptor: Hit Validation in HTRF (AID 624455).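 Also: stable D1 dopamine receptor cell line scored for blocking the D1 response; % is scaled to controls: 0 for no effect and ±100 for the full control effect.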 The essentials: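 Hit validation in cells stably expressing the D1 dopamine receptor, run in HTRF format. Compounds were tested for their ability to inhibit the D1-mediated response.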
A general note: TR-FRET usually uses a lanthanide donor and a delayed reading to cut background.

Records with an inconclusive call do not appear. Active and inactive are the calls of the source. Unless noted, calls follow the shape of the dose curve; as a rule, active = well fitted curve in the direction sought with a large enough effect; inconclusive = small, poorly fitted or top-dose-only effect, or another doubt; inactive = no such curve, though single readings can be large; an effect the other way counts as inactive or inconclusive.

Chain of Luciferin 4-monooxygenase (Photinus pyralis) (P08659 whole entry, looked up): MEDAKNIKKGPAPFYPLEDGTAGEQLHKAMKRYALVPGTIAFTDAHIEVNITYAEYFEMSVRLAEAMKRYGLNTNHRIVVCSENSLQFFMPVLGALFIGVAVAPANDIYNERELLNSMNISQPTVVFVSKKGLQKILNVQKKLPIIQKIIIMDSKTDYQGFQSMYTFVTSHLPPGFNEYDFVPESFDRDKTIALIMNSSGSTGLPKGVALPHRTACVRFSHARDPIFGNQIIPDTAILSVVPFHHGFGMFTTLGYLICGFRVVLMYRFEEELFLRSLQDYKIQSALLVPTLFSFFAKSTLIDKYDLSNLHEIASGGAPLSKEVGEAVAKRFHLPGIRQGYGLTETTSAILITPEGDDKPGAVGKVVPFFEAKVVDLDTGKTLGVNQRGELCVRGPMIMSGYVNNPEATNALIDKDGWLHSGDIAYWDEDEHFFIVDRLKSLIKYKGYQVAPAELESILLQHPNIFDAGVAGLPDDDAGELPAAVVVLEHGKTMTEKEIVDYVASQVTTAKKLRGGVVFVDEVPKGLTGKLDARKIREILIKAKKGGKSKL
Chain of Glucagon-like peptide 1 receptor (Homo sapiens) (P43220 whole entry, looked up): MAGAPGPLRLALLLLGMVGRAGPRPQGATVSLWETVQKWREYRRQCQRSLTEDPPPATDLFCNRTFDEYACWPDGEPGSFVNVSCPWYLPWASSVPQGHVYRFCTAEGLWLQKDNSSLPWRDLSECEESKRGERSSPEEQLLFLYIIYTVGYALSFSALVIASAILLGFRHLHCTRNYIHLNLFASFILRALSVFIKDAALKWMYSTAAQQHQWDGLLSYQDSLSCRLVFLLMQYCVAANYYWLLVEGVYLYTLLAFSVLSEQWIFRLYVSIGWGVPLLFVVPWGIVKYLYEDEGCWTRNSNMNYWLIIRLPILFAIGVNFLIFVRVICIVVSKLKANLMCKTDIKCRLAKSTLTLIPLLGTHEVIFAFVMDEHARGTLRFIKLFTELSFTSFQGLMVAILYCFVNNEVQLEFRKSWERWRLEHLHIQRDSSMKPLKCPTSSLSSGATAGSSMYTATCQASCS
Chain of Glutaminase kidney isoform, mitochondrial (Homo sapiens) (O94925 whole entry, looked up, canonical isoform): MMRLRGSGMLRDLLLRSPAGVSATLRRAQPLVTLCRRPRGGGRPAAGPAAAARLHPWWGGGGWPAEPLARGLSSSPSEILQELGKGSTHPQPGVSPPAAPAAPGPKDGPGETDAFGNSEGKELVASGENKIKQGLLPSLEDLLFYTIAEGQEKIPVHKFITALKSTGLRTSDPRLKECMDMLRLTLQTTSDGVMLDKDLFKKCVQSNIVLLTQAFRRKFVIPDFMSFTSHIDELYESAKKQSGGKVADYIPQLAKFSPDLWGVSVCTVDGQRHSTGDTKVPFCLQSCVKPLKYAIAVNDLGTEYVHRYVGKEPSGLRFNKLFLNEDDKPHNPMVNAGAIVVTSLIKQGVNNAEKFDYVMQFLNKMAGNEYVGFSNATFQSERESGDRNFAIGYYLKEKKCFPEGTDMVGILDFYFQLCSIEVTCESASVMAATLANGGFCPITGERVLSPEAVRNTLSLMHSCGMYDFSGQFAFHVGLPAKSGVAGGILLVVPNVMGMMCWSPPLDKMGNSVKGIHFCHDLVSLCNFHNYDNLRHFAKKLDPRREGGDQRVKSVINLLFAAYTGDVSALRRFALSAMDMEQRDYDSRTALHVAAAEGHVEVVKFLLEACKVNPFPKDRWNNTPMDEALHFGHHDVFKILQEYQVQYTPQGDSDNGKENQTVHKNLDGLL

Consider `CC(C)Oc1cc(Nc2nc(N[C@@H](C)c3ccc(F)cn3)ncc2Cl)[nH]n1`, for which the Potency in test [1] is 2.96 µM (active); in test [3], 14.9 µM (active). Also, the result in [2] was inactive. Also, in test [4], the viability (% of control) came out at 0.843%. Further, in test [5], the viability, percent of control is 13.4%. The Potency result in [6] was “inactive”.
Take `COc1ccnc(CS(=O)c2nc3ccc(OC(F)F)cc3[nH]2)c1OC` (stereo not given): the outcome in [7] and in test [8] was inactive. Further, the Potency entry in test [9] and in [10] was “inactive” throughout.
Take `N#Cc1c(N(CC(=O)O)CC(=O)O)sc(C(=O)O)c1CC(=O)O`: the outcome in test [7] and in test [8] was inactive. Also, the Potency result in test [9] and in test [10] was “inactive” in each case.
As for `C=C1c2cccc(O)c2C(O)=C2C(=O)[C@@]3(O)C(O)=C(C(N)=O)C(=O)[C@@H](N(C)C)[C@@H]3[C@@H](O)[C@H]12`, the outcome in test [7] was inactive. The Potency result in test [9] and in test [10] was “inactive” throughout.
As to `CC[C@]1(O)C[C@H]2CN(CCC3=c4ccccc4=N[C]3[C@@](C(=O)OC)(c3cc4c(cc3OC)N(C)[C@H]3[C@@](O)(C(N)=O)[C@H](O)[C@]5(CC)C=CCN6CC[C@]43[C@@H]65)C2)C1`, in test [7], the outcome was inactive.
`C[C@@H](O[C@H]1OCCN(Cc2n[nH]c(=O)[nH]2)[C@@H]1c1ccc(F)cc1)c1cc(C(F)(F)F)cc(C(F)(F)F)c1`: the call in test [7] and in test [2] was inactive. Further, the Potency in [1] is 29.6 µM (active); in test [3], 23.7 µM (active).
With `COc1cc2nccc(Oc3ccc(NC(=O)Nc4cc(C)on4)c(Cl)c3)c2cc1OC`, in [1], the Potency result was “inactive”. Further, the result in [2] was inactive. The Potency in test [3] is 16.8 µM (active). Besides, the viability (% of control) in [4] turned out to be 6.06%.
Turning to `Cc1nn(Cc2ccccc2Cl)c(C)c1CN(C)CC(O)COc1ccc(Cl)cc1` (stereo not given), the Potency entry in [1] and in test [3] was “inactive” in each case. Also, in test [2], the compound was classed as inactive. Moreover, the viability (% of control) in test [4] stood at 9.51%.
In the case of `COc1cc2c(cc1OC)CC(=O)N(CCCN(C)C[C@H]1Cc3cc(OC)c(OC)cc31)CC2`, the call in test [7], in [8] and in test [2] was inactive. Also, the Potency entry in test [9], in [1], in test [3] and in test [6] was “inactive” each time. The viability (% of control) in [4] worked out at 108%.
Take `CCCCC(F)(F)[C@@]1(O)CC[C@H]2[C@H](CC(=O)[C@@H]2CCCCCCC(=O)O)O1`: the compound was classed as inactive in [7].
For `C=CCc1cccc(C=NNC(=O)CN2CCN(Cc3ccccc3)CC2)c1O`, the compound was classed as inactive in [11], in [12], in test [13], in test [14] and in test [15].
For `CCC(=O)OCC(=O)[C@@]1(OC(=O)CC)[C@@H](C)C[C@@H]2[C@H]3CCC4=CC(=O)C=C[C@]4(C)[C@@]3(F)[C@@H](O)C[C@@]21C`, the compound was classed as inactive in test [7].
With `O=C1C(CCC(O)c2ccc(F)cc2)C(c2ccc(O)cc2)N1c1ccc(F)cc1` (stereo not given), the compound was called inactive in test [7], in [8] and in test [2]. Further, the Potency result in test [10], in [1] and in test [3] was “inactive” each time. In [4], the viability (% of control) worked out at 87.2%.
Take `CC(C)CN(C[C@@H](O)[C@H](Cc1ccccc1)NC(=O)O[C@H]1CO[C@H]2OCC[C@H]21)S(=O)(=O)c1ccc(N)cc1`: the call in test [7] and in test [8] was inactive. For the same compound, the Potency entry in [9] is “inactive”.
As to `C[C@H]1O[C@@H](n2cc(F)c(=O)[nH]c2=O)[C@H](O)[C@H]1O`, the outcome in test [11], in test [12], in [13], in [14] and in test [15] was inactive.
Regarding `CC(C)C[C@@H](C(=O)N[C@H](C(=O)OC1CCCC1)c1ccccc1)[C@H](O)C(=O)NO`, the Potency entry in test [1] and in test [3] was “inactive” each time. Also, the call in test [2] was inactive. Further, in test [4], the viability (% of control) is 4.45%.
Take `COc1c(C)c2c(c(O)c1CC=C(C)CCC(=O)OCCN1CCOCC1)C(=O)OC2`: the compound was called inactive in [7]. Moreover, the Potency in test [9] is 5.1 µM (active); in [10] it was 2.82 µM (active).
In the case of `CN1CCN2c3ncccc3Cc3ccccc3C2C1` (stereo not given), the outcome in test [7] and in test [8] was inactive. Further, the Potency entry in [9] and in [10] was “inactive” in each case.
As for `N#CC(c1ccc(Cl)cc1)c1c(Cl)cc(-n2ncc(=O)[nH]c2=O)cc1Cl` (stereo not given), in [8], the result was inactive. In addition, the Potency entry in test [9] and in [10] was “inactive” throughout.
`CCCCCCCCCCCCCCCC(=O)O[C@H]1[C@@H](O)[C@@H](O)[C@@H]([C@H](NC(=O)[C@@H]2C[C@@H](CCC)CN2C)[C@H](C)Cl)O[C@@H]1SC`: in test [7], the outcome was inactive.
As to `O=C(CCCN1CCN(c2ccc(F)cc2)CC1)NC1c2ccccc2CSc2ccccc21` (stereo not given), the outcome in test [7] was inactive.
With `NCC1CCC(C(=O)O)CC1` (stereo not given), the compound was classed as inactive in test [7] and in [8]. Further, the Potency entry in test [9] and in [10] was “inactive” throughout.
As for `CNC(=O)c1cc(Oc2ccc(NC(=O)Nc3ccc(Cl)c(C(F)(F)F)c3)c(F)c2)ccn1`, the Potency in [1] was 5.26 µM (active); in [3] it was 5.95 µM (active). The compound was called inactive in test [2]. Besides, the viability (% of control) in test [4] is 3.02%. The Potency result in test [6] is “inactive”.
As for `Clc1ccc(COC(Cn2ccnc2)c2ccc(Cl)cc2Cl)c(Cl)c1` (stereo not given), the outcome in test [7] and in [8] was inactive. In addition, the Potency in test [9] is 8.7 µM (active). For the same compound, the Potency result in [10] was “inactive”.
For `CS(=O)(=O)c1ccc(C2=C(c3ccccc3)C(=O)OC2)cc1`, the compound was called inactive in test [7] and in [8]. For the same compound, the Potency entry in test [9] and in test [10] was “inactive” throughout.
On to `Cc1cc2nc3c(=O)[nH]c(=O)nc-3n(CC(O)C(O)C(O)CO)c2cc1C` (stereo not given), for which the outcome in [7] and in test [8] was inactive. Moreover, the Potency result in test [10] was “inactive”.
Regarding `O=C1CN2Cc3c(ccc(Cl)c3Cl)N=C2N1`, the compound was called inactive in test [7] and in [2]. For the same compound, the Potency entry in test [1] and in [3] was “inactive” in each case.
